Sampled rows, rich in hits. Any-hit rate of the full collection: about 12%.
Shiga inhibitor = blocks Shiga toxin action in Vero cells. AID 2315. inhibition, % at 38.7 µM. 290,000 tested, 9.2% active. Vero cells, Shiga toxin protein synthesis inhibition reporter; in the data active = inhibition mostly above about 28%, no sharp cut-off; inactive = mostly below about 43%
NS1 inh = influenza NS1 inhibition. Potency, µM (highest dose often 46.1 µM). 270,000 tested, 0.4% active; also: actives are rising curves; nearly all actives have a fitted effect of over 50% in size
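Recovery from NS1-induced slow growth read by OD600 in budding yeast switched to galactose assay medium (pH 6.0, -URA) at 1:100 dilution. Compound 23 nl per well; the matching strain lacking NS1 serves as control.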
SARS PLP yeast = inhibitors of SARS-CoV papain-like protease in yeast; Potency, µM (titrated, usually from 32.9 µM), actives largely listed as activators; AID 485353; S. cerevisiae expressing SARS-CoV PLpro, growth rescue; 330,000 tested, 0.19% active; also: nearly all actives have a fitted effect of over 55% in size
CHX counter = counter-screen hit for Shiga toxin inhibitors, cycloheximide; cell reporter, cycloheximide protein synthesis inhibition counterscreen; 300,000 tested, 12% active; max response, %; in the data active = max response mostly above about 13%, no sharp cut-off; inactive = mostly below about 14%; also: read at 38.3 µM for the half of the compounds with a filed dose
Each line names hits and unclear results; the compound was inactive in the other large screens. Unless noted, calls follow the shape of the full dose curve.

O=C(Cc1coc2cc3c(cc12)CCC3)NC1CCCCCCC1	CHX counter 12
COCCNC(=O)/C(C#N)=C/c1c(N2CCCCCC2)nc2ccccn2c1=O	none
Cc1cccc(N2CSC3=C(C#N)C(c4ccc(C)o4)CC(=O)N3C2)c1 (centres undefined)	NS1 inh 1.78µM, CHX counter 11.3
CCSc1ccc(/C(N)=N/OC(=O)c2cccs2)cn1	Shiga inhibitor 88, CHX counter 46
NNC(=O)[C@@H](O)[C@H](O)[C@H](O)CO	none (no result: Shiga inhibitor, SARS PLP yeast, CHX counter)
CCN(c1ccc(NC(=O)COC(=O)c2ccc(C)s2)cc1)C(C)C	CHX counter 19 (no result: NS1 inh)
CCn1nc(C)c(CNC(=O)c2cc(COc3ccccc3SC)on2)c1C	CHX counter 25
O=C(CCS(=O)(=O)c1ccccc1)Nc1ccc(Cl)cn1	Shiga inhibitor 61.0, CHX counter 24.1
Cc1cc(-c2ccc(S(=O)(=O)N(C)Cc3ccccc3)cc2)on1	none
O=C(NCCc1c[nH]c2ccccc12)c1ccc2c(c1)OCO2	Shiga inhibitor 108, CHX counter 54
COCc1ccc([C@@H]2C[C@H]3CN(Cc4ccccc4C)C(=O)[C@]34CCCN24)o1	Shiga inhibitor 32, CHX counter 21
COc1ccc(NC(=O)c2sccc2C)c([N+](=O)[O-])c1	CHX counter 32
COc1cccc(NC(=O)CN2CCCCCC2)c1	CHX counter 23 (no result: Shiga inhibitor)
CN(Cc1ccccc1)S(=O)(=O)c1ccc(Cl)c(C(=O)OCC(N)=O)c1	Shiga inhibitor 37, CHX counter 20
Cn1c(SCc2cc(=O)[nH]c(C(C)(C)C)n2)nnc1C(F)(F)F	none
Cc1nn(CC(=O)NCC(C)c2ccccc2)c(=O)c2cccn12 (centres undefined)	none
Cc1ccc(SC(C)C(=O)O/N=C(\N)c2ccncc2)cc1 (centres undefined)	CHX counter 19.9
Cc1cccc(NC(=O)c2cccs2)n1	Shiga inhibitor 78, CHX counter 38
CC(O)(C#CCN1CCCCC1)c1ccccc1 (centres undefined)	none
CC(=O)c1sc(=S)n(-c2ccc(Cl)cc2)c1C	none (no result: NS1 inh)
CCC(CC)C(=O)Nc1cccc(C(=O)NCCc2ccccc2)c1	Shiga inhibitor 105.4, CHX counter 19.3
CC(/C=N/NC(=O)c1nnn(-c2nonc2N)c1C(C)C)=C\c1ccccc1	CHX counter 28.6
COc1cccc(OCC(=O)NNC(=O)C(=O)N2CCCC2)c1	none
CC(C)N(CCO)C(=O)CCc1nnc(CCCc2ccccc2)o1	Shiga inhibitor 63, CHX counter 39
CCCc1cc(=O)[nH]c2nnc(SCC(=O)Nc3cc(C)on3)n12	none (no result: Shiga inhibitor, NS1 inh, CHX counter)
CCC(=O)Nc1nc(-c2ccccc2)ns1	Shiga inhibitor 61, CHX counter 32
CN(c1ccccc1)S(=O)(=O)c1ccc(Cl)c(C(=O)NCC(c2ccco2)N2CCCC2)c1 (centres undefined)	none (no result: Shiga inhibitor, NS1 inh, CHX counter)
CCCn1c(C)cc(/C=C(\C#N)C(=O)OCC(=O)NC(=O)NCC)c1C	none
Cc1nnc(N/N=C\c2ccc(-c3cccc(C(=O)O)c3)o2)n1N	none
Cc1ccc(S(=O)(=O)N2CC(=O)N3CCN(CCN)C3C2)cc1 (centres undefined)	none (no result: Shiga inhibitor, NS1 inh, CHX counter)
CC(/C=N/NC(=O)c1ccc(Br)cc1)=C\c1ccccc1	none
Cc1nc(C)c(NC(=O)N2CCc3ccccc32)cc1NC(=O)N1CCc2ccccc21	none
N/C(=N\N=C\c1ccc(O)cc1)c1nonc1N	CHX counter 30 (no result: NS1 inh)
COc1ccc(C(=O)NCC2(c3ccccc3)CCOCC2)cc1	CHX counter 36
Cc1ccc(C(C)C)c(Oc2cnccn2)c1	none
CCOc1ccc(NC(=O)CCc2c(C)nn(-c3ccc(N4CCCCC4)nn3)c2C)cc1	Shiga inhibitor 45, CHX counter 27
Cc1ccc(-c2nn(-c3ccccc3)cc2/C=N/NC(=O)c2ccc(Br)o2)cc1	Shiga inhibitor 36, CHX counter 24
N#C/C(=C\c1ccco1)Sc1nc2ccccc2s1	Shiga inhibitor 39, CHX counter 69
CCOc1ccc2nc(NC(=O)C(CC)Sc3nc(C)cc(=O)[nH]3)sc2c1 (centres undefined)	Shiga inhibitor 89.5, CHX counter 29.3
CC(C)Cc1cc(C(=O)Nc2ccc(Br)cc2)no1	CHX counter 35.5
COc1ccc(NC(=O)C(OC(=O)c2ccc([N+](=O)[O-])o2)c2ccccc2)cc1Cl (centres undefined)	CHX counter 20.3
Cc1nc2ccc3nc(NC(=O)c4ccc5c(c4)OCCO5)sc3c2s1	CHX counter 12
CC(C)(Oc1ccc(Cl)cc1)C(=O)Nc1ccc(S(=O)(=O)Nc2ncccn2)cc1	none
CCOC(=O)c1c(NC(=O)CN2C(=O)NC3(CCCCCC3)C2=O)sc(C)c1-c1ccc(C)cc1	none
O=C(NN1C(=O)c2ccccc2C1=O)c1ccc2c(c1)C(=O)N(CC1CCCO1)C2=O (centres undefined)	Shiga inhibitor 44.4, CHX counter 19.3
Cc1nn(C)c(C)c1CNC(=O)Nc1ccc(Cl)cc1	Shiga inhibitor 145, CHX counter 73 (no result: NS1 inh)
O=C(c1cc(-c2ccco2)nc2ccccc12)N1CCN(c2ccc(F)cc2)CC1	Shiga inhibitor 78.0, CHX counter 33.1
COc1cc(NC(=O)c2ccccc2)c(OC)cc1NC(=O)Cc1ccc(C)cc1	none
NC(=O)c1ccsc1NC(=O)c1ccc2c(c1)CCCC2	Shiga inhibitor 59, CHX counter 51
CC(C)Sc1nc2ccc(N3C(=O)C4CCCCC4C3=O)cc2s1 (centres undefined)	CHX counter 24
CC1=NN(C(=O)c2ccccc2-n2cccc2)C(O)(C(F)(F)F)C1 (centres undefined)	none
Nc1nc(-c2cccc(F)c2)cs1	none
COc1ccc(OCc2nnc(SCC(=O)c3ccccc3)o2)cc1	none
COc1ccc(CCNC(=O)C2=COCCO2)cc1	Shiga inhibitor 66, CHX counter 24
O=C(CSc1ncn[nH]1)Nc1ccc(Br)cc1F	CHX counter 25
CC(C)Oc1ccc(C2CC(=O)N(c3ccccc3)C2=O)cc1 (centres undefined)	CHX counter 20
CCOc1ccc(-c2cnc3n2CCCCC3)cc1	CHX counter 8.6
CCOc1ccc(-n2c(C)c(C(=O)OC)c3cc(O)ccc32)cc1	none
Cc1onc(-c2ccccc2Cl)c1NC(=O)NCc1cccs1	none
COc1ccc(NC(=O)NNC(=O)c2ccccc2-n2cccc2)cc1OC	none
COc1ccc(Cl)cc1C(=O)O/N=C(\N)c1ccccn1	Shiga inhibitor 60.1, CHX counter 40.6
Cc1cc(C)n(-c2nc(NCc3cccnc3)c3c4c(sc3n2)COC(C)(C)C4)n1	CHX counter 22.0
CC(C)(C)C(=O)Nc1ccc(F)cc1[N+](=O)[O-]	none
Cc1ccc(CNC(=O)/C=C/c2ccc(S(=O)(=O)NCc3ccco3)cc2)cc1	Shiga inhibitor 40.1, CHX counter 21.1
O=C(CSc1ncn[nH]1)Nc1ccccc1C(=O)O	none
CC[C@]12c3[nH]c4cc(-c5ccco5)ccc4c3CCN1C(=O)[C@@H](CC(=O)NC(C)(C)C)C[C@@H]2C(=O)N1CCN(C(=O)C2CC2)CC1	none (no result: Shiga inhibitor, NS1 inh, CHX counter)
COCCNC(=O)CSc1ccccc1C(=O)NC1CCCc2ccccc21 (centres undefined)	none
CN=Cc1cc(-c2ccccc2)sc1O	Shiga inhibitor 40, CHX counter 40
Cc1cc2c(cc1C)NC(c1c(C)n(C)n(-c3ccccc3)c1=O)C1=C(CC(C)(C)CC1=O)N2 (centres undefined)	Shiga inhibitor 39.3, CHX counter 18.8

Assay outcomes from PubChem BioAssay.
